Experimental data from PubChem BioAssay (NCATS).
Inconclusive results are not listed. Active and inactive are the calls of the source. Calls follow the shape of the dose curve; as a rule, active = well fitted cell-killing curve with a large enough effect; inconclusive = small, poorly fitted or top-dose-only effect, or effect the other way; inactive = flat fitted curve, though single readings scatter.

The compounds below were run on OV90 (assay: Primary qHTS to identify gynecologic anti-cancer compounds using libraries of approved drugs and bioactive compounds (AID 1345084; also: nearly all actives have a fitted effect of over 55% in size)). Details: Gynecologic cancer cell panel viability, ATPlite luminescence, 48 h; series mostly up to 57.5 µM; activity change, negative = cytotoxicity: at the top concentration.
Method in brief: (§1)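 Luminescence from the ATPlite ATP-monitoring reagent indicates viable cell number; lower signal means cytotoxicity. Cells received compound 16 h after seeding and were exposed for 48 h across five concentrations.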
% is scaled to controls: 0 for no effect and ±100 for the full control effect; potency is read from the fitted curve at half-maximal effect.

Compound	activity change, negative = cytotoxicity	Potency
Nc1nc(Cl)nc2c1ncn2C1OC(CO)C(O)C1F (centres undefined)	-9.1% (inactive)	
C/C(=C\Cc1c(O)c(Cl)c(C)c(C=O)c1O)CC/C=C(\C)[C@H]1CC(=O)C(C)(C)O1	-3.71% [at 25.3 µM] (inactive)	
CC1(C)SCCN(S(=O)(=O)c2ccc(Oc3ccncc3)cc2)[C@H]1C(=O)NO	3.72% (inactive)	
Cc1sc2c(c1C)C(c1ccc(Cl)cc1)=N[C@H](CC(=O)NCCCCNC(=O)COc1cccc3c1C(=O)N([C@H]1CCC(=O)NC1=O)C3=O)c1nnc(C)n1-2	1.75% (inactive)	
O=C(c1ccc(OC(F)F)c(C#Cc2ccccn2)c1)N1Cc2cccnc2C1	0.956% (inactive)	
CC(F)(F)CN1CCOc2c(nn(-c3ccccc3Cl)c2-c2ccc(Cl)cc2)C1=O	11.9% (inactive)	
COc1cc2ncnc(Nc3ccc(O)c(Br)c3)c2cc1OC	-0.097% (inactive)	
CCCSc1nc(N[C@@H]2C[C@H]2c2ccc(F)c(F)c2)c2nnn([C@@H]3C[C@H](OCCO)[C@@H](O)[C@H]3O)c2n1	2.85% (inactive)	
Fc1ccc(CN2CCC(Nc3ccc(C(F)(F)F)nn3)CC2)cc1F	1.16% (inactive)	
CC(C)c1ccc(NC(=O)c2cccs2)c(-c2nc3ccccc3[nH]c2=O)c1	0.147% (inactive)	
Cc1nc(N2CCN(C(=O)c3ccco3)CC2)c2c3c(sc2n1)CCCC3	-5.21% (inactive)	
CC(O)(C(=O)C1CC1(CO)COC1OC(CO)C(O)C(O)C1O)C1C(O)CC2C3CC=C4CC(O)CC(O)C4(C)C3C(O)CC21C (centres undefined)		4.47 µM (active)
COc1ccc(C[C@H]2COC(=O)[C@@H]2Cc2ccc(O[C@@H]3O[C@H](CO)[C@@H](O)[C@H](O)[C@H]3O)c(OC)c2)cc1OC	10.8% [at 25.3 µM] (inactive)	
O=C(C1CCCCC1)N(CCN1CCN(c2ccccc2O)CC1)c1ccccn1	-8.84% (inactive)	
C=C[C@@]12COC(=O)C(=C)[C@@H]1[C@@H](O)[C@H](C(=C)C(=O)OC)[C@@H](O)C2	-2.68% [at 38.5 µM] (inactive)	
CC[C@H](C(=O)Nc1ccccc1N1CCCC1)c1ccccc1	-2.35% (inactive)	

These compounds were tested on PA-1 in the same assay as above. Details: Gynecologic cancer cell panel viability, ATPlite luminescence, 48 h; series mostly up to 57.5 µM; activity change, negative = cytotoxicity: at the top concentration.
Method in brief: as §1

Compound	activity change, negative = cytotoxicity	Potency
OC1CCC(Nc2nc(-c3ccccc3)nc3[nH]ccc23)CC1 (centres undefined)	4.55% (inactive)	
COc1ccccc1S(=O)(=O)Nc1ccc2c(c1)CN(C)C(=O)N2	-19.2% (inactive)	
NCC1CCN(c2nccc(-c3ccc4ccccc4c3)n2)CC1		14.1 µM (active)
Nc1ncnc2c1nc(Cl)n2C1OC2COP(=O)(O)OC2C1O (centres undefined)		8.91 µM (active)
C[C@H](Oc1cc(-n2cnc3ccc(CN4CCN(C)CC4)cc32)sc1C(N)=O)c1ccccc1C(F)(F)F		11.2 µM (active)
FC(F)(F)c1ccccc1-c1cc(C(F)(F)F)c2nc(C3=NOC4(CCCCC4)C3)[nH]c2c1	3.76% (inactive)	
Nc1nc2c(ncn2C2OC3COP(=O)(O)OC3C2O)c(=O)[nH]1 (centres undefined)	0.488% (inactive)	
O=C(Nc1ccc2[nH]nc(-c3ccncc3)c2c1)[C@@H]1CCN(CC(=O)N2CCN(c3ccc(-c4ncccn4)cc3)CC2)C1	-22.1% (inactive)	
Nc1nc(Cl)nc2c1ncn2C1OC(CO)C(O)C1F (centres undefined)		3.55 µM (active)
CC1(C)SCCN(S(=O)(=O)c2ccc(Oc3ccncc3)cc2)[C@H]1C(=O)NO	-7.82% (inactive)	
Cc1sc2c(c1C)C(c1ccc(Cl)cc1)=N[C@H](CC(=O)NCCCCNC(=O)COc1cccc3c1C(=O)N([C@H]1CCC(=O)NC1=O)C3=O)c1nnc(C)n1-2		1.58 µM (active)
CCC(C)CC(=O)OC1C(=O)C(CO)=CC(O)C1C(C)C (centres undefined)		31.6 µM (active)
CC(F)(F)CN1CCOc2c(nn(-c3ccccc3Cl)c2-c2ccc(Cl)cc2)C1=O	2.92% (inactive)	
CCCSc1nc(N[C@@H]2C[C@H]2c2ccc(F)c(F)c2)c2nnn([C@@H]3C[C@H](OCCO)[C@@H](O)[C@H]3O)c2n1	-0.0102% (inactive)	
CNc1nc(NCc2ccc(NS(C)(=O)=O)cc2Cl)cc(-c2ccccn2)n1	9.88% (inactive)	
Fc1ccc(CN2CCC(Nc3ccc(C(F)(F)F)nn3)CC2)cc1F	2.01% (inactive)	
CCCn1ncc(CN2CCCC(C(=O)c3cccc(OC(C)C)c3)C2)c1C (centres undefined)	-21.1% (inactive)	
C=C1C(=O)O[C@@H]2/C=C(\C)CC/C=C(/C=O)[C@H](OC)[C@@H](OC(=O)C(C)C)[C@@H]12	-12% [at 38.5 µM] (inactive)	
CC(C)c1ccc(NC(=O)c2cccs2)c(-c2nc3ccccc3[nH]c2=O)c1	-12.8% (inactive)	
Cc1nc(N2CCN(C(=O)c3ccco3)CC2)c2c3c(sc2n1)CCCC3	3.16% (inactive)	
CC(O)(C(=O)C1CC1(CO)COC1OC(CO)C(O)C(O)C1O)C1C(O)CC2C3CC=C4CC(O)CC(O)C4(C)C3C(O)CC21C (centres undefined)		1.78 µM (active)
O=C(C1CCCCC1)N(CCN1CCN(c2ccccc2O)CC1)c1ccccn1	1.74% (inactive)	
CC[C@H](C(=O)Nc1ccccc1N1CCCC1)c1ccccc1	24.4% (inactive)	
